Sampled rows, rich in hits. Any-hit rate of the full collection: about 9.4%.
NPC1 promoter act: activators of NPC1 promoter | Potency, µM (titrated, usually from 9.22 µM), without a hit: at the highest dose activation, usual class: activators | 320,000 compounds, 2.4% hits | Huh7 NPC1 promoter luciferase reporter, 24 h; also: % of control where 0% means no effect; nearly all actives have a fitted effect of over 60% in size
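Quantitative HTS used a cell-based reporter: Huh7 cells stably bearing the NPC1 promoter upstream of luciferase were treated with compounds for 24 h, and promoter activation was read as luminescence.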
FLuc modulator: inhibits or activates purified firefly luciferase, miR-21 counter-screen; purified FLuc, Km substrates, luminescence inhibition; Potency, µM (doses to about 57.5 µM), inactives show at the top dose activity change, negative = inhibition, usual class: inhibitors; AID 588342; 360,000 compounds, 6.9% hits; P08659;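 also: plate controls were vehicle for no effect and reference inhibitor for full effect; nearly all actives have a fitted effect of over 55% in size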
Target sequence (P08659 whole entry, looked up): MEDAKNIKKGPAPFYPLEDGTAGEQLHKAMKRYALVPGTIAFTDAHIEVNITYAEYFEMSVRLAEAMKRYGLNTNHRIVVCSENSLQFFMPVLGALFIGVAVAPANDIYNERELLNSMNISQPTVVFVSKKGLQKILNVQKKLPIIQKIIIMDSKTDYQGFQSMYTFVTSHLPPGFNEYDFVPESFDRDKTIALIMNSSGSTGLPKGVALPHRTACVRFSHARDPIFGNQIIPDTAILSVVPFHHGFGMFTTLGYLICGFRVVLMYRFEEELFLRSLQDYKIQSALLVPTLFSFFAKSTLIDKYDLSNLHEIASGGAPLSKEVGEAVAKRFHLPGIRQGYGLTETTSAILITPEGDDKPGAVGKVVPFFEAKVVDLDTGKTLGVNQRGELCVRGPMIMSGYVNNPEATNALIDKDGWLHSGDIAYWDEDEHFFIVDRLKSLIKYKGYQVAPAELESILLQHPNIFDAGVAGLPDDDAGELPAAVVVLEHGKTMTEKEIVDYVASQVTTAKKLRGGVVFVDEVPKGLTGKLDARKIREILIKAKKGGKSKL
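Purified P. pyralis luciferase (10nM final) with 10uM D-luciferin and 10uM ATP (Km levels) in 50mM Tris acetate pH 7.5, 10mM Mg acetate, 0.01% Tween-20, 0.05% BSA; qHTS 6-point titration, ~60 µM downward; luminescence read.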
ELG1 genotox: induces genotoxicity in HEK293T cells with luciferase-tagged ELG1; HEK293T ELG1-luciferase reporter, luminescence, 16 h; Potency, µM (highest dose often 46 µM), without a hit: at the highest dose activity change, positive = activation, usual class: activators; 330,000 compounds, 1.3% hits; AID 504466; also: % of control where 0% means no effect; nearly all actives have a fitted effect of over 60% in size
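Cells (2,000/well) expressing the ELG1-luciferase fusion are dosed by pin tool and kept 16 hr at 37 °C, 5% CO2. Signal comes from ONE-Glo luciferase reagent after 30 min at room temperature.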
ELG1 DNA repair: blocks ELG1-dependent DNA repair in HEK293T cells | 330,000 compounds, 2.3% hits | Potency, µM (doses to about 46.1 µM), for inactives: at the highest dose activity change, negative = inhibition, actives largely listed as inhibitors | HEK293T ELG1-luciferase reporter, luminescence, 16 h; DNA damage induced by 5-fluorouridine; also: % is scaled to controls: 0 for no effect and ±100 for the full control effect; nearly all actives have a fitted effect of over 55% in size
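Reporter activity after DNA damage by 5-fluorouridine is monitored. Compound-treated cells incubate 16 hr at 37 °C, then ONE-Glo is added for 30 min before luminescence reading.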
Rab9 promoter act: Rab9 promoter activation. Huh7 Rab9 promoter-luciferase reporter, luminescence, 24 h. Potency, µM (titrated, usually from 9.22 µM), for inactives: at the highest dose activation, negative = inhibition, actives largely listed as activators. 320,000 compounds, 2.8% hits. AID 485297; also: % of control where 0% means no effect; nearly all actives have a fitted effect of over 60% in size
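Promoter activation is measured as luciferase luminescence in Huh7 cells stably transfected with a Rab9 promoter–luciferase construct, following 24 h compound exposure at 37 °C and 10 min reagent incubation at ambient temperature.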
SMN2 splice up: SMN2 splice variant enhancement; HEK293 SMN2-luciferase splicing reporter, luminescence, 30-36 h; Potency, µM (top dose mostly 46.1 µM), for inactives: at the highest dose activity change, positive = activation, most hits filed as activators; 210,000 compounds, 2.8% hits; AID 1458; also: % of control where 0% means no effect; nearly all actives have a fitted effect of over 55% in size
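HEK293 cells carry an SMN2 […]–luciferase reporter in which exon 7 inclusion puts luciferase in frame. Cells were plated 10-12 h before compound addition, then incubated 30-36 h at 37C. ONE-Glo luminescence was read; sodium butyrate at 4.5 mM final served as control.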
* hit, by the source's call; ? = inconclusive; . = no result given; ! = a repeat was not active; [ ] = remark or other dose. Calls follow the shape of the dose curve; as a rule, active = well fitted curve in the direction sought with a large enough effect; inconclusive = small, poorly fitted or top-dose-only effect, or another doubt; inactive = no such curve, though single readings can be large; an effect the other way counts as inactive or inconclusive. Potency is read from the fitted curve at half-maximal effect.

SMILES	NPC1 promoter act	FLuc modulator	ELG1 genotox	ELG1 DNA repair	Rab9 promoter act	SMN2 splice up
C/C(=N\OC(=O)c1ccc(C)cc1)c1sc(C)nc1C	-4%	2.7µM*	0%	2%	-2%	-10%
CCOC(=O)COc1ccc(F)cc1C(=O)c1ccn2nc(-c3ccc(Cl)cc3)cc2n1	.	-2%	.	.	.	-5%
COc1ccc(-n2cc(C(=O)c3ccc4ccccc4c3O)cn2)cc1	-1%	-4%	0%	4%	10%	3%
COc1ccc(C(=O)Nc2cccc(/C=C/c3nc4ccccc4c(=O)[nH]3)c2)cc1	27%	?	-4%	?	3.2µM*	.
Cc1nc2ccc3nc(NC(=O)c4ccc5c(c4)OCCO5)sc3c2s1	13%	?	3%	?	19%	-2%
Cc1cc(C)c2nc(C)cc(Nc3cccc(C(=O)O)c3)c2c1	.	-2%	.	.	.	0%
COc1cc(/C=C/C(=O)OCC(=O)Nc2ccc(NC(C)=O)cc2)cc(S(=O)(=O)N2CCc3ccccc32)c1OC	-1%	?	-5%	21µM*	2%	10%
Cc1ccc(NC(=O)c2nc3nccc(C)n3n2)c(C)c1	?	?	?	?	?	11µM*
COc1ccc(S(=O)(=O)N2CCOCC2)cc1NC(=O)COC(=O)c1[nH]c(C)c(C(C)=O)c1C	.	.	-3%	?	.	.
O=C(N/N=C/c1ccc(-c2cccc([N+](=O)[O-])c2)o1)c1ccccc1O	2%	11µM*	-13%	?	?	4%
O=C(NC1CC1)c1cccc(Nc2ccc(-c3ccc4c(c3)OCCO4)nn2)c1	?	0.6µM*	?	?	2µM*	?
COc1ccc(S(=O)(=O)N(CC(=O)Nc2ccccc2Br)Cc2ccccc2)cc1	.	0%	.	.	.	-12%
CC(=O)N1CCN(C(=S)Nc2ccc(SC(F)F)cc2)CC1	-7%	-7%	-2%	-3%	0%	?
CCOc1ccc(C(=O)NCC(=O)OCc2c(F)cccc2Cl)cc1OCC	0%	1%	0%	-8%	1%	-3%
COc1ccc(-n2nc(C(=O)NCC(=O)N3CCCC3)c3ccccc3c2=O)cc1	3%	12µM*	3%	18%	0%	.
CCc1c(C)sc2nc3c(C(=O)N4CCOCC4)cc(C(=O)c4cc(F)ccc4O)cn3c(=O)c12	-6%	-9%	-12%	?	-1%	-50%
Cc1ccc(C(=O)Nc2ccc3oc(-c4cc(Br)ccc4Cl)nc3c2)cc1	.	0%	.	.	.	-29%
Cc1c(C(=O)NCCCn2ccnc2)oc2ccccc12	-2%	-15%	0%	12%	2%	-13%
Cc1cc(N2CCOCC2)n2cc(-c3ccc(F)cc3)nc2n1	3%	?	4%	-2%	-2%	.
CCN(CC)C(=O)CSc1nc(N)c(C#N)c(-c2cccs2)c1C#N	-4%	2%	6%	?	-4%	-16%
Cc1ccc(N(C)C(=O)C2CCN(S(=O)(=O)c3cn(C)cn3)CC2)cc1	.	-5%	.	.	.	.
COc1ccc(CCNC(=O)c2ccc3c(c2)CCN3S(=O)(=O)c2ccc(Cl)cc2)cc1	.	-6%	.	.	.	-22%
Cn1ccnc1SCC(=O)c1ccc(O)cc1	24%	-18%	12%	?	?	.
COc1ccc(N2CCN(C(=O)c3ccc4nc(N5CCCCC5)sc4c3)CC2)cc1	15%	?	23µM*	?	16%	-6%
CC(C)c1ccc(C(=O)NN2C(=O)C3CCCCC3C2=O)cc1 (configuration not stated)	3.5µM*	2.1µM*	?	?	3.2µM*	11µM*
SMILES	NPC1 promoter act	FLuc modulator	ELG1 genotox	ELG1 DNA repair	Rab9 promoter act	SMN2 splice up
CCOC(=O)c1ccc(NCc2nc3ccccc3n2C)cc1	3.2µM*	?	27%	?	3.2µM*	.
COc1ccccc1C(=O)c1c(N)c(-c2nc(-c3ccccc3)cs2)c2ccccn12	.	-5%	.	.	.	2%
COc1ccc(/C=N/Nc2ccccn2)cc1O	?	6.7µM*	?	?	?	.
O=C(Nc1ccc(N2CCN(C(=O)c3ccco3)CC2)cc1)c1ccccc1	-2%	-13%	0%	?	-3%	-5%
O=C(Nc1ccc2c(c1)OCO2)c1cc(-c2ccc(Cl)cc2)on1	.	-1%	.	.	.	9%
Cc1c(C(=O)Oc2ccc(Br)cc2)sc2ncn(Cc3ccccc3F)c(=O)c12	.	-1%	.	.	.	.
COc1ccccc1N(CC(=O)Nc1ccc(Cc2ccncc2)cc1)S(=O)(=O)c1ccccc1	-3%	0%	-34%	18µM*	4%	.
Cc1ccc(-n2nc3cc(C)c(NC(=S)NC(=O)/C=C/c4ccco4)cc3n2)cc1	-3%	11µM*	8.2µM*	?	-9%	?
CCOC(=O)c1cnc2c(ccc3ccccc32)c1Nc1ccc(OC)c(OC)c1	.	-1%	.	.	.	-1%
COc1ccc(OC)c(/C=C2/Sc3ccccc3C2=O)c1	1%	9.5µM*	15%	25%	1%	.
COc1ccc(CNC(=O)c2cnc3sc(N4CCCCCC4)nn3c2=O)cc1	.	3%	.	.	.	.
CCOc1cc(CNC(=O)c2ccc3nc(C(C)C)oc3c2)cc(OCC)c1OCC	.	-19%	.	.	.	.
Cc1cccc(NC(c2cccc(Cl)c2)c2ccc3cccnc3c2O)n1 (configuration not stated)	.	3%	.	.	.	-32%
O=c1[nH]c(C2CC2)nc2sc3c(c12)CCCC3	-3%	-14%	2%	5%	-10%	-3%
O=C(NC(=S)Nc1nc2ccc(F)cc2s1)c1ccco1	6%	1.3µM*	?	?	2.5µM*	10µM*
CC(=O)c1cccc(Nc2cc(C)nc3nc(-c4ccccc4C)nn23)c1	.	19µM*	.	.	.	3%
COc1ccccc1/C=C/C(=O)Nc1ccc2c(c1)OCCO2	?	0.85µM*	?	?	0.71µM*	2.8µM*
COc1ccc(OC)c(Nc2nc(-c3sc(N)nc3C)cs2)c1	-1%	-2%	3%	12µM*	-4%	-16%
CN(C)c1ccc(-c2nnc(-c3cccs3)o2)cc1	0.5µM*	0.76µM*	?	?	0.32µM*	2.2µM*
CCOc1ccc(NC(=O)Cc2cccc3ccccc23)c([N+](=O)[O-])c1	-7%	5%	-1%	-13%	-5%	-12%
COc1cc2c(cc1OC)n(CC(=O)c1cc(C)ccc1C)c(=O)n1nc(CCn3nc(C)cc3C)nc21	.	-3%	.	.	.	.
COc1cc(COCC(O)CN2CCN(CCN3C(=O)c4cccc5cccc(c45)C3=O)CC2)cc(OC)c1OC (configuration not stated)	3%	-2%	1%	12µM*	-10%	-26%
